Where “and” joins values, the source holds several entries; their conditions need not be identical. Identical values can stand only once.
What was measured:
Assay type in all cases: functional
Plasmodium falciparum [1] = test: GSK_TCMDC: Inhibition of Plasmodium falciparum 3D7 in whole red blood cells, using parasite LDH activity as an index of growth. Test compounds present at 2uM
Plasmodium falciparum [2] = test: GSK_TCMDC: Inhibition of Plasmodium falciparum Dd2 in whole red blood cells, using parasite LDH activity as an index of growth. Test compounds present at 2uM
HepG2 = test: GSK_TCMDC: Percent inhibition of human HepG2 cell line. Test compounds present at 10uM.

Cl.N#Cc1ccc2c(c1)CN(CC[C@H]1CC[C@H](NC(=O)/C=C/c3c[nH]c4ccccc34)CC1)CC2
Inhibition (Plasmodium falciparum [1]): 92% and 97% | Inhibition (Plasmodium falciparum [2]): 24% and 27% | Inhibition (HepG2): 20% and 10%

Cc1cccc2nc(-c3cccc(-c4cccc(NC(=O)C(C)CN(C)C)c4)c3)[nH]c12 (centres undefined)
Inhibition (Plasmodium falciparum [1]): 100% | Inhibition (Plasmodium falciparum [2]): 97% | Inhibition (HepG2): 16%

CCc1c(C)nc(-n2nc(C)cc2NC(=O)c2ccc(OC)cc2OC)[nH]c1=O
Inhibition (Plasmodium falciparum [1]): 96% | Inhibition (Plasmodium falciparum [2]): 57% | Inhibition (HepG2): 42%

Cc1cc(Nc2ccc3ccccc3c2)n2ncnc2n1
Inhibition (Plasmodium falciparum [1]): 96% | Inhibition (Plasmodium falciparum [2]): 95% | Inhibition (HepG2): 11%

COc1ccc2ccc(F)c(CCN3CCC(NCc4cc5c(cn4)OCCO5)CC3)c2n1.Cl
Inhibition (Plasmodium falciparum [1]): 96% | Inhibition (Plasmodium falciparum [2]): 36% | Inhibition (HepG2): 15%

CC(C)Cc1cnc2nc(N)nc(N)c2c1.Cl
Inhibition (Plasmodium falciparum [1]): 98% | Inhibition (Plasmodium falciparum [2]): 0% | Inhibition (HepG2): 66%

CCN1CCN(c2cc(C)c3cc(NC(=O)c4cc(OC)cc(OC)c4)ccc3n2)CC1
Inhibition (Plasmodium falciparum [1]): 100% | Inhibition (Plasmodium falciparum [2]): 90% | Inhibition (HepG2): 0%

Cc1ccc2c(=NN=Cc3ccc(N(C)C)cc3)cc(C)[nH]c2c1
Inhibition (Plasmodium falciparum [1]): 99% | Inhibition (Plasmodium falciparum [2]): 46% | Inhibition (HepG2): 0%

Cc1cc(O)c(C(C)C)cc1C1(c2cc(C(C)C)c(O)cc2C)OC(=O)c2ccccc21
Inhibition (Plasmodium falciparum [1]): 95% | Inhibition (Plasmodium falciparum [2]): 18% | Inhibition (HepG2): 8%

Cc1cccc2nc(-c3cccc(-c4cccc(C(=O)NCCc5cn(C)cn5)c4)c3)[nH]c12
Inhibition (Plasmodium falciparum [1]): 100% | Inhibition (Plasmodium falciparum [2]): 78% | Inhibition (HepG2): 12%

CCOC(=O)c1nc(-c2cc(Cl)nc(Cl)c2)[nH]c1NC(=S)NCc1ccc(NS(C)(=O)=O)cc1
Inhibition (Plasmodium falciparum [1]): 100% | Inhibition (Plasmodium falciparum [2]): 98% | Inhibition (HepG2): 0%

CCN(c1ccccc1)S(=O)(=O)c1ccc(NC(=O)c2cc(-c3cc(C)ccc3O)n[nH]2)cc1
Inhibition (Plasmodium falciparum [1]): 99% | Inhibition (Plasmodium falciparum [2]): 55% | Inhibition (HepG2): 49%

Br.CC(C)c1ccc(OCCCON2C(=N)N=C(N)NC2(C)C)cc1
Inhibition (Plasmodium falciparum [1]): 93% | Inhibition (Plasmodium falciparum [2]): 97% | Inhibition (HepG2): 69%

Cc1[nH]c2ccccc2c1C(=O)C(C)Sc1nnc(-c2ccccc2F)o1 (centres undefined)
Inhibition (Plasmodium falciparum [1]): 99% | Inhibition (Plasmodium falciparum [2]): 99% | Inhibition (HepG2): 24%

C=CCn1c(Cc2ccccc2)nnc1Sc1ccc(C#N)c([N+](=O)[O-])c1
Inhibition (Plasmodium falciparum [1]): 86% | Inhibition (Plasmodium falciparum [2]): 43% | Inhibition (HepG2): 7%

CCOC(=O)C1=C(C)N=c2sc(=Cc3ccccc3O)c(=O)n2C1c1ccc(OC)c2ccccc12 (centres undefined)
Inhibition (Plasmodium falciparum [1]): 97% | Inhibition (Plasmodium falciparum [2]): 38% | Inhibition (HepG2): 0%

CC1(C)[C@H]2CC[C@@H](CNc3nc(NCCc4c[nH]cn4)nc(NCc4cc(F)ccc4F)n3)[C@@H]1C2
Inhibition (Plasmodium falciparum [1]): 100% | Inhibition (Plasmodium falciparum [2]): 91% | Inhibition (HepG2): 0%

O=C(Nc1ccc(S(=O)(=O)N2CCOCC2)cc1)c1cc(-c2cc(Cl)ccc2O)n[nH]1
Inhibition (Plasmodium falciparum [1]): 96% | Inhibition (Plasmodium falciparum [2]): 59% | Inhibition (HepG2): 40%

COc1ccc(Oc2ccc(-c3c(C)[nH]c(C)c(Cl)c3=O)cc2)cc1
Inhibition (Plasmodium falciparum [1]): 97% | Inhibition (Plasmodium falciparum [2]): 97% | Inhibition (HepG2): 0%

CCCCNc1nccc2ccc(-c3ccncc3)cc12
Inhibition (Plasmodium falciparum [1]): 93% | Inhibition (Plasmodium falciparum [2]): 1% | Inhibition (HepG2): 6%

Cl.c1ccc(CN2CCN(CCNc3c4ccccc4nc4ccccc34)CC2)cc1
Inhibition (Plasmodium falciparum [1]): 100% | Inhibition (Plasmodium falciparum [2]): 97% | Inhibition (HepG2): 44%

O=C(N[C@@H](Cc1ccccc1)C(=O)NCCN1CCOCC1)c1ccc(O)c(-c2ccc(Cl)c(Cl)c2)c1
Inhibition (Plasmodium falciparum [1]): 97% | Inhibition (Plasmodium falciparum [2]): 31% | Inhibition (HepG2): 0%

CCn1c(C(C)C)cc2c3c(N)nc(N)nc3ccc21
Inhibition (Plasmodium falciparum [1]): 92% | Inhibition (Plasmodium falciparum [2]): 0% | Inhibition (HepG2): 67%

CCOC(=O)[C@H](Cc1cc([N+](=O)[O-])c(Oc2ccc(OC)c(Cc3ccc(OC)c(C(C)C)c3)c2)c([N+](=O)[O-])c1)NC(=O)C(F)(F)F
Inhibition (Plasmodium falciparum [1]): 94% | Inhibition (Plasmodium falciparum [2]): 0% | Inhibition (HepG2): 5%

CCN1CCC(N(Cc2ccc(-c3ccc(Cl)cc3)cc2)C(=O)Cn2c(CCc3cccc(F)c3F)cc(=O)c3ccccc32)CC1.O=C(O)C(O)C(O)C(=O)O
Inhibition (Plasmodium falciparum [1]): 99% | Inhibition (Plasmodium falciparum [2]): 95% | Inhibition (HepG2): 100%

COc1cc(-c2cc(-c3ccc(OCCN(C)C)cc3)[nH]c2-c2ccncc2)ccc1Cl.Cl
Inhibition (Plasmodium falciparum [1]): 100% | Inhibition (Plasmodium falciparum [2]): 100% | Inhibition (HepG2): 28%

CN1CCN(c2nc(NCCc3ccc(O)cc3)nc(NCc3ccccc3-c3ccc(C(F)(F)F)cc3)n2)CC1
Inhibition (Plasmodium falciparum [1]): 90% | Inhibition (Plasmodium falciparum [2]): 82% | Inhibition (HepG2): 35%

O=C(c1cc2cccc([N+](=O)[O-])c2[nH]1)N1CCC(CCN2CCC(c3c[nH]c4ccccc34)CC2)CC1
Inhibition (Plasmodium falciparum [1]): 89% | Inhibition (Plasmodium falciparum [2]): 24% | Inhibition (HepG2): 45%

Source: ChEMBL document CHEMBL1157539, “Thousands of chemical starting points for antimalarial lead identification” (Nature, 2010)
